This is an account of results in PubChem BioAssay (NCATS).

Inconclusive results are not listed. Activity calls are given as the source filed them. The call rests on the fitted dose curve; in most records, active means well fitted inhibition curve with a large enough effect; inconclusive means small, poorly fitted or top-dose-only effect; inactive means flat fitted curve, though single readings scatter. Where a SMILES comes first, the peptide text is derived from it. The star is where a group is joined. βNA = c1ccc2cc(N*)ccc2c1; Cbz = O=C(OCc1ccccc1)*

In the experiment the test system is NIH3T3. As to the kind of experiment: qHTS assay to identify novel small-molecules to repurpose for Merkel cell carcinoma treatment (AID 1296009). Further: nearly all actives have a fitted effect of over 60% in size. The conditions noted are these: MCC and control cell lines, CellTiter-Glo viability, 72 h; at 44.8 µM (top of the series) unless noted. The method in brief: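 Cells exposed to NPC (8-point) and MIPE (11-point) compound dilutions for 72 hr at 37 degree celsius; viability read by CellTiter-Glo luminescence, normalized to no-cell and DMSO in-plate controls.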
A general note: qHTS replaces the single test concentration by a dilution series.
On to `O=C(O)Cc1cn([C@@H]2O[C@H](CO)[C@@H](O)[C@H](O)[C@H]2O[C@@H]2O[C@H](CO)[C@@H](O)[C@H](O)[C@H]2O)c2ccccc12`, for which the outcome is “inactive [at 17.4 µM]”.
As for `C=C1CC[C@@]2(OC1)O[C@H]1CC3[C@@H]4CC=C5C[C@@H](O)C[C@@H](O[C@@H]6OC[C@H](O)[C@H](O)[C@H]6O[C@@H]6O[C@@H](C)[C@H](O)[C@@H](O)[C@H]6O)[C@]5(C)C4CC[C@]3(C)[C@H]1[C@@H]2C` (some centres undefined), the outcome was “inactive [at 17.4 µM]”.
Next, `CC(C)CC(NC(=O)OCc1ccccc1)C(=O)NC(CC(C)C)C(=O)NC(CCC(=O)O)C(=O)Nc1ccc2ccccc2c1` (stereo not drawn) (Cbz-Leu-Leu-Glu-βNA; configuration not given here): “inactive”; `OC[C@@]1(O)CO[C@H](OC[C@H]2O[C@@H](OC(CCCCc3ccc(O)cc3)CCc3ccc(O)cc3)[C@H](O)[C@@H](O)[C@@H]2O)[C@@H]1O` (some centres undefined): “inactive [at 17.4 µM]”; `Nc1ccc(-n2nc(C(F)(F)F)cc2C(F)(F)F)cc1`: “inactive”.
For `C/C(=C\C(=O)C[C@@]12C(=O)O[C@]3(C)CC[C@H]1C[C@H]23)C(N)=O`, the molecule was called inactive.
On to `Nc1ncnc2c1C(=O)N(c1ccc(C3CCC(CC(=O)O)CC3)cc1)CCO2` (centres undefined), for which the molecule was called inactive.
Take `COC1OC(=O)C2=C1C1(C)CCCC(C)(C)C1CC2O` (centres undefined): the molecule was classed as inactive.
On to `C=C(CC/C=C(\C)C(=O)O)C1(O)CC=C(C)CC1` (centres undefined), for which the outcome was inactive.
For `CC(C)Oc1ccc(-c2nc(-c3cccc4c3CCC4NCCC(=O)O)no2)cc1C#N` (centres undefined), the molecule was classed as inactive.
For `C=C1CC[C@@]2(OC1)O[C@H]1CC3[C@@H]4CC=C5C[C@H](O[C@H]6OC[C@@H](O)C(O)[C@@H]6O[C@@H]6O[C@@H](C)[C@H](O)[C@@H](O[C@@H]7O[C@H](CO)[C@@H](O)[C@H](O)[C@H]7O)[C@H]6O)C[C@@H](O)[C@]5(C)C4CC[C@]3(C)[C@H]1[C@@H]2C` (some centres undefined), the outcome is “inactive [at 9.27 µM]”.
With `CC(C)c1cc2c(c(O)c1O)[C@@]13CCCC(C)(C)C1[C@@H](O)[C@@H]2OC3=O` (some centres undefined), the molecule was classed as inactive.
For `COc1cccc(C)c1C(=O)O[C@@H]1C[C@H](O[C@H]2[C@H](O)C[C@H](O[C@@H]3CCC[C@H]4[C@H]3C=C[C@@H]3CCCC/C=C/[C@H]5C=C(C(=O)O)[C@@H](C)C[C@@]56OC(=O)C(=C6O)OC(=O)[C@@]34C)O[C@@H]2C)O[C@H](C)[C@H]1O`, the outcome was “inactive [at 9.27 µM]”.
Take `CC(=O)OC1C(CO)OC(O[C@H]2[C@H](OC(=O)[C@]34CCC(C)(C)C[C@H]3C3=CCC5[C@@]6(C)CC[C@H](O[C@@H]7O[C@H](C(=O)O)[C@@H](O)[C@H](O[C@@H]8OC[C@@H](O)[C@H](O)[C@H]8O)[C@H]7O[C@@H]7O[C@H](CO)[C@H](O)[C@H](O)[C@H]7O)[C@@](C)(C=O)C6CC[C@@]5(C)[C@]3(C)C[C@H]4O)O[C@H](C)[C@H](OC3OC(C)C(OC4OCC(O)C(O)C4O)C(O)C3O)[C@@H]2O)C(O)C1O` (some centres undefined): the outcome is “inactive [at 9.27 µM]”.
Next, `CC(C)=CCC/C(C)=C/CO[C@@H]1O[C@H](CO[C@@H]2O[C@@H](CO)[C@H](O)[C@H]2O)[C@@H](O)[C@H](O)[C@H]1O`: “inactive [at 17.4 µM]”.
Take `O=C(c1ccc(Cl)c([N+](=O)[O-])c1)N1CCN(c2ccccc2F)CC1`: the molecule was classed as inactive.
Regarding `COc1cc(O)c2c(c1Cl)CC(C)OC2=O` (centres undefined), the outcome was inactive.
The value for `CCCCNc1nc(N)c2[nH]c(=O)n(Cc3ccc(OCCN(C)C)nc3)c2n1` was “inactive; activator”.
Next, `CC(O)C(=O)/C=C/C=C/C(=O)OC1C=C2COC(=O)C2(O)C2(C)CCCC(C)(C)C12` (centres undefined): “inactive [at 17.4 µM]”.
Turning to `CC1(C)CC[C@]2(C(=O)O)CC[C@]3(C)C(=CCC4[C@@]5(C)CC[C@H](O[C@@H]6O[C@H](C(=O)O)[C@@H](O)[C@H](O[C@@H]7O[C@H](CO)[C@H](O)[C@H](O)[C@H]7O)[C@H]6O[C@@H]6O[C@H](CO)[C@@H](O)[C@H](O)[C@H]6O)C(C)(C)C5CC[C@]43C)[C@@H]2C1` (some centres undefined), the outcome was “inactive [at 4.96 µM]”.
On to `CC(=O)OC(C)(C)/C=C/C(=O)[C@](C)(O)C1[C@H](O)C[C@@]2(C)[C@@H]3CC=C4[C@@H](C[C@H](O[C@@H]5O[C@H](CO)[C@@H](O)[C@H](O)[C@H]5O)C(=O)C4(C)C)[C@]3(C)C(=O)C[C@]12C` (some centres undefined), for which the outcome is “inactive [at 17.4 µM]”.
Take `CC1=CC(=O)CC(C)(C)[C@@]1(O)/C=C/C(C)O[C@@H]1O[C@H](CO)[C@@H](O)[C@H](O)[C@H]1O` (some centres undefined): the outcome is “inactive [at 17.4 µM]”.
Next, `CC(C)C1NC(=O)C(CC2(O)c3ccccc3N3C(=O)C(Cc4ccccc4)NC32)NC1=O` (centres undefined): “inactive [at 17.4 µM]”; `OC[C@@]1(O)CO[C@H](OC[C@H]2O[C@@H](OC(CCCCc3ccc(O)cc3)CCc3ccc(O)cc3)[C@H](O[C@H]3OC[C@](O)(CO)[C@H]3O)[C@@H](O)[C@@H]2O)[C@@H]1O` (some centres undefined): “inactive [at 17.4 µM]”.
For the molecule `COC(=O)c1c(CC=C(C)C)c(OC2OC(CO)C(O)C(O)C2O)c2ccccc2c1OC1OC(CO)C(O)C(O)C1O` (centres undefined), the outcome was “inactive [at 17.4 µM]”.
In the case of `C[C@]1(O)CC[C@@H]2C(C(=O)O)=CO[C@@H](O[C@@H]3O[C@H](COC(=O)/C=C/c4ccc(O)c(O)c4)[C@@H](O)[C@H](O)[C@H]3O)[C@@H]21`, the outcome is “inactive [at 17.4 µM]”.
With `CC(C)(O)C1CC=C(C(=O)OC[C@H]2O[C@@H](Oc3cc(C(=O)O)cc(O)c3O)[C@H](O)[C@@H](O)[C@@H]2O)CC1` (some centres undefined), the outcome is “inactive [at 17.4 µM]”.
Consider `COc1cc2c(cc1O)CC(O)(CO)C(CO)C2c1ccc(OC2OC(CO)C(O)C(O)C2O)c(OC)c1` (centres undefined), for which the outcome was “inactive [at 17.4 µM]”.
Take `O=C(O)CC/C=C\C[C@H]1CO[C@@H](c2ccccc2Cl)O[C@H]1c1ccccc1O`: the molecule was called inactive.
